Test [1] in a line: resazurin metabolic signal in HepG2 cells – cell-based, resazurin fluorescence, 24 h, PK04 Diversity Set, profiling panel (AID 1172). Also: test concentration not given here. To be noted: HepG2 viability, higher = more signal. In general terms: The colour change of resazurin is a common sign of viable cells or microbes.
Test [2] in a line: budding yeast growth changes without added modifier – OD600, strain BY4716, 24 h, basal condition, primary screen (AID 1173). To be noted: S. cerevisiae BY4716 growth, OD600, 24 h; higher = more signal, called active from +8 up or from −8 down.
Test [3] is described as follows: viability profiling in MM1S myeloma cells – cell-based, resazurin fluorescence, basal, 24 h, PK04 Diversity Set, profiling panel (AID 1174).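 Also: MM1S multiple myeloma cell line; test concentration not given here.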 To be noted: higher = more signal, called active from +8 up or from −8 down.
Test [4] concerns the target Dihydroorotate dehydrogenase (quinone), mitochondrial (Plasmodium falciparum (isolate 3D7)) (UniProt Q08210). Nature of the test: inhibition of P. falciparum DHODH – biochemical, C-terminal His tag, absorbance 600 nm, primary screen (AID 1175).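 Also: recombinant parasite enzyme with a five histidine tag at its C terminus; test concentration not given here.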 To be noted: PfDHODH enzyme, DCIP absorbance 600 nm; higher = more signal, called active from +8 up or from −8 down.
The nature of test [5]: inhibition of PAO1 biofilm formation – strain PAO1, LB-PBS medium, absorbance 600 nm, primary screen (AID 1176). Also: test concentration not given here. To be noted: P. aeruginosa PAO1 growth/biofilm, A600, 12 h; higher = more signal.
The nature of test [6]: growth modulation of vineyard yeast isolate – strain RM11-1a, OD600, basal, 24 h, primary screen (AID 1177).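 Also: cultures grown under basal conditions with no added stressor; test concentration not given here.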 To be noted: S. cerevisiae RM11-1a growth, OD600, 24 h; higher = more signal, called active from +8 up or from −8 down.
Test [7] in a line: growth of efflux-deficient E. coli DRC39 – strain DRC39, OD650, 24 h, E. coli filamentation inducers, primary screen (AID 1178).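 Also: growth measured as culture turbidity by optical density at 650 nm; test concentration not given here.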 To be noted: E. coli DRC39 acrAB, higher = more signal, called active from +8 up or from −8 down.
A short description of test [8]: growth of efflux-deficient E. coli DRC39 – strain DRC39, OD650, 48 h, E. coli filamentation inducers, primary screen (AID 1179).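 Also: screen aims at cell division blockers that make cells filament.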 To be noted: E. coli DRC39 delta-acrAB growth, higher = more signal, called active from +8 up or from −8 down.
Test [9] can be described thus: viability profiling in RPMI8226 myeloma cells – cell-based, resazurin fluorescence, basal, 24 h, PK04 Diversity Set, profiling panel (AID 1180).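 Also: RPMI8826 multiple myeloma cell line at 5000 cells per well; test concentration not given here.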 To be noted: higher = more signal.
Test [10] addresses E3 ubiquitin-protein ligase XIAP (Homo sapiens) (UniProt P98170). Nature of the test: small molecules binding XIAP protein – biophysical, small-molecule microarray, fluorescence 635 nm, primary screen (AID 1181).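 Also: score merges 667 nm emission and signal to noise over triplicate slides.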 To be noted: higher = more signal.

The structures appear in SMILES notation. Activity calls are given as the source filed them. Unless noted, no rule for the calls is given here.

Sequence of E3 ubiquitin-protein ligase XIAP (Homo sapiens) (P98170 whole entry, looked up): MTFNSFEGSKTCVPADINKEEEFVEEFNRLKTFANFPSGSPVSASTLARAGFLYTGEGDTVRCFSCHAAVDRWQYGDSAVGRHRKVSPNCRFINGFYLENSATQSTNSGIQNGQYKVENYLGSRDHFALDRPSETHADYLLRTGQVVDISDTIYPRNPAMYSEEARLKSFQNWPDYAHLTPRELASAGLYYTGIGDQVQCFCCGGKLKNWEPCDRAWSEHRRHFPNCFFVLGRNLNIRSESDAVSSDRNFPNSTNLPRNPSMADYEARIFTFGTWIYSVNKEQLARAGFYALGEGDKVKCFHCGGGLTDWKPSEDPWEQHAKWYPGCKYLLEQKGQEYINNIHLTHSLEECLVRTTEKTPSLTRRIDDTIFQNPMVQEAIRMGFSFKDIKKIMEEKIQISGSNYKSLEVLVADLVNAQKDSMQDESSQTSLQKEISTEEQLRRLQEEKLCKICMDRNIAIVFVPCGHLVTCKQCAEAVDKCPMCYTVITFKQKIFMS
Sequence of Dihydroorotate dehydrogenase (quinone), mitochondrial (Plasmodium falciparum (isolate 3D7)) (Q08210 whole entry, looked up): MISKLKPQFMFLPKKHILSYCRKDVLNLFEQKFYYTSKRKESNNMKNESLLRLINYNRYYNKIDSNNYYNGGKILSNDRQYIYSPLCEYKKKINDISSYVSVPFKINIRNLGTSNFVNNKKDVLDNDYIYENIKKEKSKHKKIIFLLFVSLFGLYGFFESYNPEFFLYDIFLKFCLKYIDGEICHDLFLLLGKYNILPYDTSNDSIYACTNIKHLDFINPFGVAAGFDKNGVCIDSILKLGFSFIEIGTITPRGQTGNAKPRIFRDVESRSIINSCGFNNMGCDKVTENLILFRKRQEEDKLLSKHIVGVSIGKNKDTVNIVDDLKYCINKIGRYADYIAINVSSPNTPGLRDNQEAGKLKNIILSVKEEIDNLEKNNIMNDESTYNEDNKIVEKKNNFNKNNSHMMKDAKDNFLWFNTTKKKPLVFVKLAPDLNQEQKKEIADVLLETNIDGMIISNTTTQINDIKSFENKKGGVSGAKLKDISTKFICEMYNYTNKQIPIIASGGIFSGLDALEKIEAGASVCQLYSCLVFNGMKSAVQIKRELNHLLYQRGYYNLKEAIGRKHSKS

For `CCOC(=O)[C@H](CC(C)C)NC(=O)CCC1CC(OC(=O)NCc2cccc3ccccc23)CC2(CCCC(COC(=O)NCCN3CCOCC3)O2)O1` (stereo not given in full), the z-score in test [1] was 1.29; in test [2], -0.996 (inactive); in [3], 1.09 (inactive); in test [5] it was 0.131 (inactive); in [6], -0.613 (inactive); in test [7], -0.404 (inactive). Further, the z-score in test [8] was -0.88 (inactive); in test [9], 1.19. In addition, the composite z-score in test [4] was -0.247 (inactive); in test [10], -0.0143.
For the compound `COc1ccc([Si](C)(C)[C@H]2[C@H](CCO)O[C@@]3(C(=O)N(Cc4cccc(NC(=O)[C@H](C)O)c4)c4ccccc43)[C@@H]2C)cc1`, the z-score in test [1] was -5.76; in test [2], -0.321 (inactive); in test [3], -9.08 (active); in [5], 1.19 (inactive); in [6], 4.03 (inactive); in test [7], 1.7 (inactive). The z-score was 1.14 (inactive) in test [8] and -6.16 in test [9]. Further, the composite z-score is 1.35 (inactive) in test [4] and 0.131 in test [10].
In the case of `CN1C(=O)C2C(C1=O)C1C=C(CCCO)C2C(c2ccc(CN3CCCC3)cc2)N1C` (stereo not given), the z-score was -1.03 in [1]; 1.04 (inactive) in test [2]; -1.78 (inactive) in test [3]; -1.02 (inactive) in test [5]; 0.626 (inactive) in test [6]; -0.815 (inactive) in test [7]. Also, the z-score in test [8] was -0.296 (inactive); in test [9], -0.802. Further, the values for the composite z-score in test [4] and in test [10] were -3.89 (inactive) and 0.182, respectively.
For `COC(=O)[C@@H]1CCCN1C(=O)[C@@H](C)CO`, the z-score is -0.337 in test [1]; -1.06 (inactive) in [2]; -0.379 (inactive) in test [3]; 0.0372 (inactive) in [5]; -0.213 (inactive) in test [6]; -1.47 (inactive) in [7]. Moreover, the figures for the z-score in [8] and in [9] were -2.18 (inactive) and -0.376, respectively. The composite z-score in test [4] is -2.93 (inactive); in test [10] it was -0.0415.
With `CC[C@@H](c1ccccc1)n1c(=O)n2n(c1=O)[C@H]1[C@H](O)[C@@H]3O[C@@H]3C(=NOCC=C(C)CCC=C(C)C)[C@H]1CC2`, the z-score in [1] is -0.301; in test [2], 0.11 (inactive); in test [3], -0.16 (inactive); in test [5], -0.261 (inactive); in test [6], 1.01 (inactive); in test [7], -0.271 (inactive). Moreover, the z-score is -1.98 (inactive) in [8] and -0.451 in [9]. The composite z-score in test [4] was 0.0031 (inactive); in test [10], -0.141.
Consider `C=CCN1C(=O)[C@]2(O[C@H](CCn3cc(CCO)nn3)[C@@H]([Si](C)(C)c3ccc(OC)cc3)[C@@H]2C)c2cc(N3CCOC3=O)ccc21`, for which the z-score in test [1] is -0.0584; in test [2], -0.528 (inactive); in test [3], -0.368 (inactive); in test [5], 0.614 (inactive); in test [6], 0.817 (inactive); in test [7], -0.815 (inactive). Besides, the z-score in test [8] was -1.18 (inactive); in test [9] it was -0.789. Besides, the results for the composite z-score in [4] and in test [10] were -0.173 (inactive) and -0.124, respectively.
For the compound `CC(C)CON=C1C[C@@H](O)[C@@H](O)[C@@H]2[C@@H]3C(=O)N(Cc4ccccc4)C(=O)[C@@H]3CC[C@@H]12`, the z-score in test [1] was 0.854; in test [2], -0.608 (inactive); in test [3], 0.334 (inactive); in test [5] it was -0.495 (inactive); in [6], 0.407 (inactive); in test [7], 0.426 (inactive). Also, the z-score in [8] is 0.918 (inactive); in test [9], 0.731. Moreover, the composite z-score in test [4] is -0.282 (inactive); in [10], -0.242.
Take `COCCCNC(=O)[C@@]1(CCS(=O)(=O)c2ccccc2)N=C(c2ccc(OCCCO)cc2)O[C@H]1c1ccccc1`: the z-score in test [1] is 1.62; in test [2] it was -0.44 (inactive); in test [3], 0.745 (inactive); in test [5], 0.0963 (inactive); in test [6], -0.287 (inactive); in test [7], 1.34 (inactive). The results for the z-score in test [8] and in test [9] were 0.953 (inactive) and 0.806, respectively. In addition, the composite z-score is 0.514 (inactive) in [4] and 0.14 in test [10].
For `CCCCC(=C=CC[C@H](O)c1ccccc1OCCO)C[C@H](O)COCc1ccccc1`, the z-score was -0.325 in test [1]; -1.18 (inactive) in test [2]; -0.505 (inactive) in test [3]; 0.637 (inactive) in [5]; -0.0076 (inactive) in [6]; 0.156 (inactive) in test [7]. Besides, the values for the z-score in test [8] and in [9] were 0.0347 (inactive) and -0.276, respectively. In addition, the composite z-score is -2.89 (inactive) in [4] and -0.0062 in [10].
As for `CC(C)NC(=O)[C@@]1(C)c2ccccc2C(=O)N(Cc2cc(F)cc(C(F)(F)F)c2)[C@H]1c1ccc(CO)cc1`, the z-score in test [1] is -0.0499; in test [2], 0.118 (inactive); in [3], 0.0847 (inactive); in [5] it was 0.897 (inactive); in test [6], -0.0826 (inactive); in test [7], -0.0821 (inactive). Moreover, the z-score in [8] is -0.043 (inactive); in [9] it was -0.744. Moreover, the figures for the composite z-score in test [4] and in test [10] were 0.0724 (inactive) and -0.157, respectively.
As for `CC(CCN1CCc2nc(-c3ccccc3)c(-c3ccccc3)cc2C1)=NO[C@@H](C)c1cn([C@H](CO)Cc2ccccc2)nn1`, the z-score is -1.41 in test [1]; -3.25 (inactive) in [2]; -0.996 (inactive) in test [3]; -0.23 (inactive) in [5]; -2.23 (inactive) in test [6]; -0.249 (inactive) in test [7]. Further, the z-score in test [8] is -0.147 (inactive); in test [9], -0.914. For the same compound, the composite z-score in test [4] is -1.81 (inactive); in test [10], -0.376.
`CN1C(=O)C2C=CC(C(O)c3ccc(Br)cc3)N(N(c3ccccc3)c3ccccc3)C2C1=O` (stereo not given): the z-score in [1] is -0.456; in [2], 0.431 (inactive); in [3] it was -1.19 (inactive); in test [5], 1.01 (inactive); in test [6], 1.32 (inactive); in [7] it was -0.499 (inactive). The z-score in test [8] is -0.283 (inactive); in test [9], -0.629. Also, the composite z-score in test [4] was 1.02 (inactive); in [10], -0.0255.

For the origin of these results see PubChem BioAssay.
